Screening data (PubChem)
The list is not random: actives were taken first. Their share in the collection is about 4.5%.
DAX1 inh-1: blocks DAX1 repression of SF-1 activated StAR promoter; AID 652010; inhibition, % at 6.8 µM; 370,000 compounds, 1.1% hits; HEK293T StAR-luciferase reporter, SF-1/DAX-1 repression relief;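 active = inhibition above the mean over all tested compounds plus 3 SD, cut at about 3.6% in these data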;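 also: 0% = DAX-1 cells with DMSO and 100% = cells lacking DAX-1 with DMSO; higher inhibition means more luminescence from relief of DAX-1 repression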
ssDAF-12 act: S. stercoralis DAF-12 activation, primary screen | HEK293 ssDAF-12/GRIP1 lit1-tk-luc reporter, luminescence; % of 3 µM dafachronic acid response | activation, % at 6.8 µM | 370,000 compounds, 1% hits | AID 652126;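 active = activation above the mean over all tested compounds plus 3 SD, cut at about 0.9% in these data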;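 also: 0% = DMSO-only wells and 100% = 3 µM delta7-dafachronic acid wells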
hcDAF12 agonist: activates DAF-12 receptor from parasite H. contortus; activation, % at 6.8 µM; HEK293 hcDAF-12 lit1-tk-luc reporter, luminescence; 0% DMSO, 100% Δ7-dafachronic acid; 370,000 compounds, 1.4% hits; AID 652067;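 active = activation above the mean of all tested compounds plus 3 SD, cut at about 5.5% in these data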;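 also: 100% = response to 3 µM Δ7-dafachronic acid high control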
DAX1 inh-2: inhibitors of human orphan nuclear receptor DAX1 (NR0B1); AID 504766; HEK293 Gal4-DAX1 luciferase reporter, luminescence; inhibition, % at 6.75 µM; 340,000 compounds, 0.99% hits;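 active = inhibition above the mean over all tested compounds plus 3 SD, cut at about 4.2% in these data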;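 also: 0% = DAX1-transfected cells with DMSO and 100% = empty-vector control cells with DMSO; inhibition shows as a rise in luminescence from relieved DAX1 repression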
Target sequence (P51843 207-470 limits assumed): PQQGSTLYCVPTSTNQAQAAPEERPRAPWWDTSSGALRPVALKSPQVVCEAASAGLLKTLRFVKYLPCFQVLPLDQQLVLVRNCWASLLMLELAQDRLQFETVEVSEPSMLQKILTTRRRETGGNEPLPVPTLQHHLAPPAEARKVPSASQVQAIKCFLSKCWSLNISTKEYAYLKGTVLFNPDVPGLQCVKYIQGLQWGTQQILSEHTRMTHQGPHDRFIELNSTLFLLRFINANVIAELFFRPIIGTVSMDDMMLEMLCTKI
hgDAF12 agonist: hgDAF-12 agonism, primary luciferase screen; HEK293 GAL4-hgDAF12 UAS-luciferase reporter, agonist luminescence; normalized to butyrate control; activation, % at 6.8 µM; 370,000 compounds, 1.8% hits;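 active = activation above a cutoff set at the mean of all screened compounds plus 3 SD, cut at about 10% in these data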;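 also: 0% = DMSO wells and 100% = sodium butyrate wells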
FXN GAA850 act: frataxin GAA850 promoter activation. HEK293 lucGAA850 FXN promoter luciferase reporter, 24 h; percent of 10 µM SAHA response. activation, % at 6 µM. 360,000 compounds, 0.56% hits. AID 540364;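 active = activation above the average of all compounds screened plus 3 SD, cutoff fixed separately per campaign, cut at about 7.5% in these data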;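 also: 0% = DMSO wells and 100% = 10 µM SAHA wells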
The depositor's hits bear a star; / = no result shown.

SMILES	DAX1 inh-1	ssDAF-12 act	hcDAF12 agonist	DAX1 inh-2	hgDAF12 agonist	FXN GAA850 act
Cc1ccc(N2CCN(c3ccc(NCc4nc5ccccc5n4C)cc3)CC2)cc1	0	0	3	0	1	3
Cc1occc1C(=O)N/N=C/c1c[nH]c2ccccc12	/	/	/	4	/	1
C#CCNC(=O)C1=C[C@@H](C2CCCCC2)[C@H](CCCO)[C@@H](OCC)O1	0	-1	-2	5.3*	0	0
COc1ccc2oc(C(=O)OCC(=O)N(CCC#N)c3ccccc3)c(C)c2c1	-1	-1	-1	0	0	1
CC(OC(=O)CCC(=O)c1cccs1)C(=O)Nc1ccccc1[N+](=O)[O-] (stereo unspecified)	0	-1	1	1	-1	2
COC(=O)C[C@H]1CC[C@@H]2[C@H](COc3ccc(NS(C)(=O)=O)cc3C(=O)N2C)O1	0	-1	-3	/	-1	/
O=C(CSc1nnc(-c2ccccn2)n1-c1ccccc1)c1ccc(F)cc1	-2	-1	-1	/	-1	/
COC(=O)c1ccc(NC(=O)Nc2ccccc2C)cc1	0	-2	-2	-1	12*	6
CC(C)c1c(Cl)c(O)c(-c2ccccc2)c(=O)n1-c1ccc(F)cc1	0	0	5.7*	-1	0	1
CCC[C@@H]1CCCC/C=C\CCCC(=O)OCCN1C(=O)OC(C)(C)C	1	-1	0	-1	1	1
Cc1cc2nc(-c3ccc[nH]c3=O)n(Cc3ccc(F)cc3)c2cc1C	0	-1	0	1	1	5
C[C@@H]1COc2cc(Br)ccc2S(=O)(=O)N1Cc1cn(Cc2ccc(F)cc2)nn1	0	-2	-1	/	2	/
CN1CCCCC(NC(=O)c2ccc3ccccc3c2)C1=O (stereo unspecified)	1	-1	1	/	11*	/
CN(c1cccnc1)c1ccc(NC(=O)Cc2c[nH]c3ccccc23)cc1-c1cccnc1F	0	-1	3	/	1	/
COc1ccc2oc(C(=O)OCC(=O)NCCc3ccccc3)c(C)c2c1	0	-1	0	0	3	-1
O=C(O)c1cccc(N=NN2CCOCC2)c1	3.7*	0	2	/	7	3
N#CC1=C(N)Oc2c(ccc3cccnc23)C1c1ccccc1 (stereo unspecified)	-2	-1	-2	0	-2	-3
Cc1nc(C)c(-c2csc(Nc3ccccn3)n2)s1	0	0	4	-1	6	6
COC(=O)c1cc(-c2cccc(OCc3ccccc3)c2)c(=O)n2c1CCC2	-1	-1	-2	/	0	/
Cc1ccc(CSc2ncn(-c3ccccc3)n2)cc1	0	-1	2	4.2*	1	2
OC(C#CCCN1CCCCC1)(c1ccccc1)c1ccccc1	0	-1	-1	/	-3	0
O=S1(=O)c2c(NCc3ccco3)cccc2Oc2ccccc2CN1Cc1cn(Cc2ccc(Cl)cc2)nn1	1	-1	-3	/	-4	/
Brc1ccc(-c2nnc(-c3ccccc3Br)o2)cc1	2	-1	5	0	10	4
CCOc1ccc(NC(=O)CN(C)C(=O)C2CC(=O)N(c3cccc(SC)c3)C2)cc1OCC (stereo unspecified)	0	-1	-1	0	0	-1
COc1ccc(CN2C(=O)c3ccccc3C2c2nnnn2C(C)C)cc1 (stereo unspecified)	2	-2	0	/	-1	/
SMILES	DAX1 inh-1	ssDAF-12 act	hcDAF12 agonist	DAX1 inh-2	hgDAF12 agonist	FXN GAA850 act
O=C(N/N=C/c1cn(-c2ccccc2)nc1-c1cccnc1)c1ccccc1	-1	-3	-3	-1	3	2
Cc1cc(Nc2ncc(Cl)cc2Cl)n(-c2ccccc2)n1	-1	0	5	0	0	1
CCc1ccc(-c2nc(CS(=O)CC(=O)O)c(C)o2)cc1 (stereo unspecified)	1	0	2	-2	12*	3
O=C(CNS(=O)(=O)c1cc2ccccc2s1)N1CCN(c2ccccn2)CC1	-1	-1	-2	/	-2	/
CCOC(=O)N1CCC(=NNc2nc3ccccc3s2)CC1	1	0	5.8*	2	10	4
COc1ccc(OCc2cc(C(=O)N(C)Cc3cc(C4CC4)n[nH]3)no2)c(Cl)c1	4.2*	-1	4	1	8	4
c1nc(NC[C@@H]2CCCO2)c2cc(-c3ccc4c(c3)OCO4)ccc2n1	/	-1	0	/	6	/
COc1ccccc1CC(=O)NNS(=O)(=O)c1ccc([N+](=O)[O-])cc1	-1	-1	-1	6.1*	-2	-1
Cc1ccc2oc(C(=O)N(C)Cc3ccon3)c(C)c2c1	2	0	6.5*	3	10	5
Cn1c(=N)n(CC(=O)c2ccc(F)cc2)c2ccccc21	0	1.2*	13*	-2	11*	-5
Cc1onc(-c2ccc(Cl)cc2)c1-c1ccn(S(=O)(=O)c2ccccc2)n1	-1	-1	1	/	2	/
CCCCC[C@@H](C)N1C[C@H](COCc2ccccc2)Oc2cc(N3CCC[C@H]3CO)ccc2S1(=O)=O	1	-1	0	/	2	/
CC(=O)Nc1cc(-c2cccc(F)c2)cn2c(-c3ccccc3)cnc12	-1	-1	-1	/	1	3
CCOC(=O)C1CCN(C(=O)c2ccc(OCC(=O)Nc3ccc(OCC)cc3)c(OC)c2)CC1	-3	-1	-1	4.2*	-1	-1
COc1ccc(C2CC(c3cccs3)=NN2C(=O)CN2CCCCC2)cc1 (stereo unspecified)	0	3.1*	0	/	2	3
O=C(Nc1ccc2c(c1)OCCO2)c1cccc(Cl)c1Cl	2	0	4	3	12*	5
CC(OC(=O)c1cc[n+]([O-])cc1)C(=O)NCc1ccccc1 (stereo unspecified)	-1	-1	0	4.7*	3	0
O=C1OCC2=C1C(c1ccc(F)cc1)c1cc3c(cc1N2)OCO3 (stereo unspecified)	4.2*	-1	0	0	-5	-1
CC(C)(C)c1csc(NC(=O)Nc2ccccc2)n1	2	-1	3	1	12*	6
COc1ccc(CCN2C(=O)COc3ccccc3C2C(=O)Nc2ccc3c(c2)OCCO3)cc1OC (stereo unspecified)	1	-1	0	/	0	/
Cn1c(-c2ccccc2)cc2onc(-c3ccccc3)c2c1=O	3	0	5.6*	2	4	-6
COC(=O)[C@]12C[C@H](CC(=O)NCc3cccc4ccccc34)C(=O)N(Cc3ccc4c(c3)OCO4)C1=C[C@H](C(C)(C)C)O[C@@H]2C	0	-1	1	/	0	/
